According to PubChem BioAssay:
Values joined by “and” are separate entries in the source; they are usually repeats but may differ in a detail not shown here. Equal values may be shown once. More than one record can exist for a structure, and the calls need not agree. Active and inactive are the calls of the source.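 How the source made its calls, unless noted: active means thallium flux through the channel raised or lowered by more than 3 SD from vehicle-only wells, actives on both sides; inactive means the rest.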

What was measured:
[1] = tested on: Hepatitis C virus NS3 helicase; experiment: blockers of NS3h binding to DNA – biochemical, fluorescence polarization, NIH Clinical Collection, primary screen (AID 743270; call rule not given here); settings: NS3 helicase binding to Cy5-dT15 DNA, stronger effect = higher value, concentration not given here
[2] = biological target: Single-stranded DNA-binding protein (Escherichia coli (strain K12)) (UniProt P0AGE0); experiment: SSB-ssDNA binding inhibitors – biochemical, fluorescence polarization, NIH Clinical Collection, counter-screen for HCV NS3 helicase inhibitor project (AID 743271; in the data active means inhibition above about 28%); settings: E. coli SSB-DNA binding, stronger effect = higher value, concentration not given here
[3] = compounds distorting NS3 helicase fluorescence signal – biochemical, NIH Clinical Collection, artefact control for HCV NS3 helicase inhibitor project (AID 743272; call rule not given here;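 further: HCV NS3 helicase with a Cy5 labelled single stranded DNA probe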); settings: fluorescence interference counterscreen, HCV NS3 helicase assay; stronger effect = lower value
[4] = Wnt pathway potentiators raising nuclear beta-catenin – imaging, WNT3A-conditioned medium, mouse C2C12, NPC library, primary screen (AID 1117326; in the data active means nuclear beta-catenin stimulation mostly above about 4.2%, no sharp cut-off; inactive means mostly below about 10%); settings: stronger effect = higher value
[5] = stimulators of insulin release from INS-1E, primary screen, cell-based, 5 mM glucose, NPC library (AID 1117329;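 active means compound raises insulin release from rat beta cells at 5 mM glucose, no numeric limit stated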); settings: rat INS-1E insulin secretion, at 10 µM, stronger effect = higher value
[6] = growth inhibition of GSK3B-pretreated HCT116 cells – cell-based, CellTiter-Glo, 0.2 to 20 µM (AID 1117336;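 active means compounds lowering colon cancer cell viability after pretreatment blocking the GSK3B kinase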); settings: HCT116 viability after GSK3B inhibitor, at 20 µM, stronger effect = higher value
[7] = inhibition of endothelial tube formation, primary screen, imaging, VEGF stimulated, CD31 staining, tube area, NPC library (AID 1117340;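 active means compound that reduces growth-factor-driven endothelial tube area in a mixed cell culture, no cutoff stated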); settings: VEGF-stimulated ADSC/ECFC co-culture, at 10 µM, stronger effect = higher value
[8] = GLP1 release stimulators, primary, NCI-H716, NPC library (AID 1117341;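 active means compound raises GLP1 secretion from the human gut endocrine cells, with no numeric limit stated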); settings: NCI-H716 cells, at 10 µM, stronger effect = higher value
[9] = HCT116 colon cancer cell growth inhibition, primary screen, CellTiter-Glo luminescence, NPC library (AID 1117342;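 active means compounds that lower survival of HCT116 colon cancer cells in the luminescence readout, no numeric limit stated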); settings: at 20 µM (top of the series)
[10] = reduced SW480 viability measured with CellTiter-Glo, NPC library, primary (AID 1117343;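 active means compounds that lower viability of the colon cancer cells in the luminescence readout, with no numeric limit stated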); settings: CellTiter-Glo luminescence; at 20 µM (top of the series)
[11] = NPC library primary testing for decreased DLD-1 cell viability via CellTiter-Glo (AID 1117346;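 active means compounds that lower survival of DLD-1 colon cancer cells in the luminescence readout, no cutoff given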); settings: DLD-1 viability, CellTiter-Glo luminescence; at 20 µM (top of the series)
[12] = biological target: 6-phosphogluconate dehydrogenase, decarboxylating (Homo sapiens) (UniProt P52209); experiment: inhibition of human phosphogluconate dehydrogenase – biochemical, recombinant enzyme, NADPH absorbance, primary screen (AID 1159550;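 active means at least 20% inhibition of 6-phosphogluconate dehydrogenase activity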); settings: recombinant 6PGD, NADPH absorbance 341 nm; at 10 µM; stronger effect = higher value
[13] = EMT-state selective cytotoxicity in co-culture – imaging, PC-3E GFP, TEM4-18 mCherry, primary screen (AID 1345086;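 active means compounds killing one labelled cell type while sparing the other, by normalised counts and ratio limits, not self-fluorescent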;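 on all read-outs here: cells exposed to compound for 72 h before imaging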;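 on red/green cell ratio (normalised): normalised mesenchymal count divided by normalised epithelial count so high means epithelial killing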); settings: PC-3E GFP / TEM4-18 mCherry co-culture, imaging cell counts, at 1 µM; for red/green cell ratio (normalised): actives lie on both sides, counts scaled to control wells, 1 = unselective
[14] = MELAS cybrid and Rieske KO viability enhancers – cell-based, MELAS cybrids, Rieske KO mouse fibroblasts, CellTiter-Glo, primary screen (AID 1508586;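 active means mean z-score across replicates of 1.96 or higher in either the MELAS or the Rieske mutant cell line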;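 further: z relative to plate mean and SD of compound and empty wells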); settings: low glucose
[15] = biological target: NAD(+) hydrolase SARM1 (Homo sapiens) (UniProt Q6SZW1); experiment: blocking NAD cleavage by SARM1 SAM-TIR – cell lysate, NAD-Glo luminescence (AID 1508614;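 active means compound whose remaining NAD level is above about 45 nM, limit read from the data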); settings: SAM-TIR HEK293T lysate NADase, at 1 µM, stronger effect = higher value
[16] = biological target: Mitogen-activated protein kinase 7 (Homo sapiens) (UniProt Q13164); experiment: Gal4-ERK5 driven luciferase induction – cell-based, HTS, primary screen (AID 1508626;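 active means luciferase signal above three times the same-plate solvent-only control wells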;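 further: luciferase driven by Gal4-ERK5 fusion binding five Gal4 sites before minimal TATA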); settings: HeLa Gal4-ERK5 transactivation, 18 h, at 5 µM, stronger effect = higher value
[17] = tested on: F380Y; experiment: BK channel mutant inhibitors and activators – cell-based, U2OS BacMam, thallium flux, beta subunits, selectivity assay, profiling panel (AID 1259406); settings: U2OS BacMam BK variants, at 30 µM;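 further: initial slope of Thallos dye fluorescence rise after thallium is added; log ratio against the mean of 0.3% DMSO vehicle wells on the same plate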
[18] = tested on: F380Y/beta2Delta; experiment: as above; settings: U2OS BacMam BK variants, at 30 µM
[19] = biological target: Calcium-activated potassium channel subunit alpha-1 (Homo sapiens) + Leucine-rich repeat-containing protein 26 (Homo sapiens) (UniProt Q12791+Q2I0M4); experiment: as above; settings: U2OS BacMam BK variants, F380Y/Slo1WT/gamma1, at 30 µM
[20] = viability loss with induced miR-34 in A549 – imaging, A549 dox-inducible miR-34, nuclei and caspase counts, primary screen (AID 1347080); settings: A549 miR-34 inducible, Hoechst nuclei count, 48 h; measured here: total cells without miR-34 induction
[21] = measured here: epithelial PC-3E GFP cell survival
[22] = measured here: mesenchymal TEM4-18 mCherry cell survival
[23] = MELAS cybrid survival, CellTiter-Glo 48 h, stronger effect = higher value
[24] = Rieske KO mouse fibroblast survival, CellTiter-Glo 72 h

6-phosphogluconate dehydrogenase, decarboxylating (Homo sapiens), sequence (P52209 whole entry, looked up): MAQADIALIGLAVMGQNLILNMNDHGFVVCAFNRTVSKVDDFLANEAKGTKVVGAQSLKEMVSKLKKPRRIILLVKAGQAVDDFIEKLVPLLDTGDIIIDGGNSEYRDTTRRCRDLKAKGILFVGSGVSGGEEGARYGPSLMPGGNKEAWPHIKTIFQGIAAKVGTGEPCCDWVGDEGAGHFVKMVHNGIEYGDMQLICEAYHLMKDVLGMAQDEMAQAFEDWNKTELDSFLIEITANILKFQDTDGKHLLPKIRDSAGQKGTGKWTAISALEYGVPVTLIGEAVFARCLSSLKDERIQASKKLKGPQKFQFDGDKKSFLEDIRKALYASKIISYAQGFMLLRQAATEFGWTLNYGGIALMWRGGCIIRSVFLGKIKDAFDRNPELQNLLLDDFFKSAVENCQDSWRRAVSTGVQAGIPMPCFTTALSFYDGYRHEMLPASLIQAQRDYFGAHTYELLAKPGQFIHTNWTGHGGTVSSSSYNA
NAD(+) hydrolase SARM1 (Homo sapiens), sequence (Q6SZW1 whole entry, looked up, the tested form may be a part): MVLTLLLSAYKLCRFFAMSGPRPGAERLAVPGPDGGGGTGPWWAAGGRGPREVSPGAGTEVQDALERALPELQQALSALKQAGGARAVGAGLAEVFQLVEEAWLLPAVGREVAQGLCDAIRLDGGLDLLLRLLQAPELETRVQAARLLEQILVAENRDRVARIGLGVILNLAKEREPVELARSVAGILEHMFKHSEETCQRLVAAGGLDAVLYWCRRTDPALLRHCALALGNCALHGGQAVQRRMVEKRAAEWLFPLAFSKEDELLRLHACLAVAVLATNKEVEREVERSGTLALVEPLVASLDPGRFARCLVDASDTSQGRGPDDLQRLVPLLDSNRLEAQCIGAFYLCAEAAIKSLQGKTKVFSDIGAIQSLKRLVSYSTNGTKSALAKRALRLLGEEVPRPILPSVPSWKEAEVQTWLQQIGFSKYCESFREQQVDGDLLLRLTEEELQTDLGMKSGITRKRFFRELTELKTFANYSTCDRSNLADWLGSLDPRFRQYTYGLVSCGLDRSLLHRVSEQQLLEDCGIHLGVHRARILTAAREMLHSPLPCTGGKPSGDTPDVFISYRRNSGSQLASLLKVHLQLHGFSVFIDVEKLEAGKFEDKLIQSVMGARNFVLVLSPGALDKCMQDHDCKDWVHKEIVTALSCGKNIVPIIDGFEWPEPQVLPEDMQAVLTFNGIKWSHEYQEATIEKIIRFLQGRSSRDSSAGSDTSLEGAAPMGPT
Mitogen-activated protein kinase 7 (Homo sapiens), sequence (Q13164 whole entry, looked up, the tested form may be a part): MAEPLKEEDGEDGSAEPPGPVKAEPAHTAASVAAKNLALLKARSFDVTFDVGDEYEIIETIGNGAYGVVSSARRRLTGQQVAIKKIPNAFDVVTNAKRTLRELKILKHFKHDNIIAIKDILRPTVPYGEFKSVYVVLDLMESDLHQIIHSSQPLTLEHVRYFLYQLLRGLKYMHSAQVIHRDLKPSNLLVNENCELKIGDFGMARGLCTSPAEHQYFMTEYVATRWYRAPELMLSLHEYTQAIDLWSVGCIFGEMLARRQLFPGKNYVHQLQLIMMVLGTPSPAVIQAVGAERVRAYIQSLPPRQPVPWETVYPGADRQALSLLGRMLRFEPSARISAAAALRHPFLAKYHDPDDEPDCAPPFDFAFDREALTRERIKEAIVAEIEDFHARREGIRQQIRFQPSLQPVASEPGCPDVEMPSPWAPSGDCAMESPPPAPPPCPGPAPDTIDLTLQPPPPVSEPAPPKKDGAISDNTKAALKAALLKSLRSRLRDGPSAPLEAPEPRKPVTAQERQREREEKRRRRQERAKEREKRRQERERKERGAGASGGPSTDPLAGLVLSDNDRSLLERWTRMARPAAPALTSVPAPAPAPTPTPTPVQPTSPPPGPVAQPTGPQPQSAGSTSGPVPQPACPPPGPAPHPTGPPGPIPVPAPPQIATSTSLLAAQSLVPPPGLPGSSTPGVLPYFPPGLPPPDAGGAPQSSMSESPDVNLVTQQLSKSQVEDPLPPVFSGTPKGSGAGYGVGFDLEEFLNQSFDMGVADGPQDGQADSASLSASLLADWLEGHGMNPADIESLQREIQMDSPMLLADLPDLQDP
Calcium-activated potassium channel subunit alpha-1 (Homo sapiens) + Leucine-rich repeat-containing protein 26 (Homo sapiens), sequence (Q2I0M4 whole entry, looked up, one chain of several): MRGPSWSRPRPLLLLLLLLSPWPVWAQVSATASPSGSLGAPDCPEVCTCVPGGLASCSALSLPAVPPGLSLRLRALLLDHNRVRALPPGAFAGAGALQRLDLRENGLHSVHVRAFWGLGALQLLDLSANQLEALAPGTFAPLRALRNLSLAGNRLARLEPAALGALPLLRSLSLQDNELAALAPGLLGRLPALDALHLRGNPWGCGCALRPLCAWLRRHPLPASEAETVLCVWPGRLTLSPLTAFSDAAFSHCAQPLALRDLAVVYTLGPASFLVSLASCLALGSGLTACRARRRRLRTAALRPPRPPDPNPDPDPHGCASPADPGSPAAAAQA

CCN(CC)CCOC(=O)C1(C2CCCCC2)CCCCC1
inhibition [1]: -3.18% (inactive) | inhibition [2]: 4.1% (inactive) | fluorescence ratio [3]: 0.95 (inactive) | nuclear beta-catenin stimulation ([4]; at 10 µM): 2.1% (inactive) | nuclear beta-catenin stimulation ([4]; stimulation, at 2 µM): 1.1% | insulin secretion stimulation [5]: 6.9% (inactive) | viability decrease [6]: -64.7% (inactive) | tube area decrease [7]: -0.9% (inactive) | GLP1 secretion stimulation [8]: 5.4% (inactive) | inhibition of viability [9]: 36.5% (inactive) | viability decrease (inhibition) [10]: 84.8% (active) | viability decrease (inhibition) [11]: 34.2% (inactive) | inhibition [12]: 11.5% (inactive) | red/green cell ratio (normalised) [13]: 1.32 (inactive) | normalised cell number [13, 21]: 1.25 | normalised cell number [13, 22]: 1.66 | z-score [14, 23]: 0.288 (inactive) and 0.358 (inactive) | z-score [14, 24]: -0.235 and -0.17 | remaining NAD [15]: 10 nM (inactive) | luciferase signal [16]: 1050 AU (active) | log fold change Tl+ flux [17]: 0.0289 (inactive) | log fold change Tl+ flux [18]: 0.0166 (inactive) | log fold change Tl+ flux [19]: -0.023 (inactive)

CN(C)CCCN1c2ccccc2Sc2ccc(Cl)cc21
inhibition [1]: -4.09% (inactive) | inhibition [2]: -1.24% (inactive) | fluorescence ratio [3]: 0.91 (inactive) | nuclear beta-catenin stimulation ([4]; at 10 µM): 5.5% (inactive) | nuclear beta-catenin stimulation ([4]; stimulation, at 2 µM): 0.9% | insulin secretion stimulation [5]: 8.9% (inactive) | viability decrease [6]: 82% (active) | tube area decrease [7]: 68.7% (active) | GLP1 secretion stimulation [8]: 15.5% (inactive) | inhibition of viability [9]: 96.1% (active) | viability decrease (inhibition) [10]: 128% (active) | viability decrease (inhibition) [11]: 93.1% (active) | inhibition [12]: 10.5% (inactive) | red/green cell ratio (normalised) [13]: 1.34 (inactive) | normalised cell number [13, 21]: 0.97 | normalised cell number [13, 22]: 1.3 | z-score [14, 23]: 2.27 (active) and 0.163 (inactive) and 0.651 (inactive) | z-score [14, 24]: -0.778 and 0.446 and 0.902 | remaining NAD [15]: 10 nM (inactive) | luciferase signal [16]: 68 AU (inactive) | log fold change Tl+ flux [17]: 0.156 (active) | log fold change Tl+ flux [18]: 0.221 (active) | log fold change Tl+ flux [19]: 0.0114 (inactive)

CC(C)(C)NCC(O)c1cc(O)cc(O)c1 (centres undefined)
inhibition [1]: -2.27% (inactive) | inhibition [2]: -3.53% (inactive) | fluorescence ratio [3]: 1.04 (inactive) | nuclear beta-catenin stimulation ([4]; at 10 µM): 1.5% (inactive) | nuclear beta-catenin stimulation ([4]; stimulation, at 2 µM): 3.1% | insulin secretion stimulation [5]: -1% (inactive) | viability decrease [6]: -25.1% (inactive) | tube area decrease [7]: -9.7% (inactive) | GLP1 secretion stimulation [8]: 1.4% (inactive) | inhibition of viability [9]: 3.9% (inactive) | viability decrease (inhibition) [10]: 20.2% (inactive) | viability decrease (inhibition) [11]: -3.5% (inactive) | inhibition [12]: -13.6% (inactive) | red/green cell ratio (normalised) [13]: 1.28 (inactive) | normalised cell number [13, 21]: 0.91 | normalised cell number [13, 22]: 1.16 | cell count [20]: 10100 and 11300 and 12600 | z-score [14, 23]: -0.672 (inactive) | z-score [14, 24]: -0.203 | remaining NAD [15]: 10 nM (inactive) | luciferase signal [16]: 108 AU (inactive) | log fold change Tl+ flux [17]: 0.00388 (inactive) | log fold change Tl+ flux [18]: 0.0185 (inactive) | log fold change Tl+ flux [19]: 0.00552 (inactive)

Cc1nc2ccccn2c(=O)c1CCN1CCC(C(=O)c2ccc(F)cc2)CC1
inhibition [1]: 5.94% (inactive) | inhibition [2]: 3.75% (inactive) | fluorescence ratio [3]: 0.93 (inactive) | nuclear beta-catenin stimulation ([4]; at 10 µM): -0.7% (inactive) | nuclear beta-catenin stimulation ([4]; stimulation, at 2 µM): -2.4% | insulin secretion stimulation [5]: 3.35% (inactive) | viability decrease [6]: 24.3% (inactive) | tube area decrease [7]: 6% (inactive) | GLP1 secretion stimulation [8]: 10.6% (inactive) | inhibition of viability [9]: 67.9% (active) | viability decrease (inhibition) [10]: 30.7% (inactive) | viability decrease (inhibition) [11]: 11.5% (inactive) | inhibition [12]: 0.157% (inactive) | red/green cell ratio (normalised) [13]: 1.29 (inactive) | normalised cell number [13, 21]: 0.87 | normalised cell number [13, 22]: 1.12 | z-score [14, 23]: -0.0109 (inactive) | z-score [14, 24]: -0.116 | remaining NAD [15]: 10 nM (inactive) | luciferase signal [16]: 52 AU (inactive) | log fold change Tl+ flux [17]: 0.00566 (inactive) | log fold change Tl+ flux [18]: -0.00369 (inactive) | log fold change Tl+ flux [19]: -0.0679 (inactive)

CCN(CC)CCNC(=O)c1ccc(N)cc1
nuclear beta-catenin stimulation ([4]; at 10 µM): 1.2% (inactive) | nuclear beta-catenin stimulation ([4]; stimulation, at 2 µM): 2.4% | insulin secretion stimulation [5]: 1.1% (inactive) | viability decrease [6]: 1.4% (inactive) | tube area decrease [7]: 8.7% (inactive) | GLP1 secretion stimulation [8]: 2.8% (inactive) | inhibition of viability [9]: 15.3% (inactive) | viability decrease (inhibition) [10]: -11.5% (inactive) | viability decrease (inhibition) [11]: -4.7% (inactive) | inhibition [12]: 13.2% (inactive) | red/green cell ratio (normalised) [13]: 0.9 (inactive) | normalised cell number [13, 21]: 0.66 | normalised cell number [13, 22]: 0.59 | z-score [14, 23]: -0.241 (inactive) and -0.159 (inactive) and 0.703 (inactive) | z-score [14, 24]: -0.144 and -0.31 and 0.675 | remaining NAD [15]: 10 nM (inactive) | luciferase signal [16]: 56 AU (inactive) | log fold change Tl+ flux [17]: -0.0589 (inactive) | log fold change Tl+ flux [18]: 0.0202 (inactive) | log fold change Tl+ flux [19]: 0.0259 (inactive)

Cc1ccc(Cl)c(Nc2ccccc2C(=O)O)c1Cl
inhibition [1]: 0.45% (inactive) | inhibition [2]: -0.48% (inactive) | fluorescence ratio [3]: 1 (inactive) | nuclear beta-catenin stimulation ([4]; at 10 µM): 0.5% (inactive) | nuclear beta-catenin stimulation ([4]; stimulation, at 2 µM): 1.2% | insulin secretion stimulation [5]: -1.1% (inactive) | viability decrease [6]: 8.4% (inactive) | tube area decrease [7]: 22.9% (inactive) | GLP1 secretion stimulation [8]: 5% (inactive) | inhibition of viability [9]: 35.8% (inactive) | viability decrease (inhibition) [10]: 58.5% (active) | viability decrease (inhibition) [11]: 78.5% (active) | inhibition [12]: 7.02% (inactive) | red/green cell ratio (normalised) [13]: 0.98 (inactive) | normalised cell number [13, 21]: 0.92 | normalised cell number [13, 22]: 0.9 | z-score [14, 23]: -0.277 (inactive) and 0.657 (inactive) | z-score [14, 24]: -0.131 and 0.573 | remaining NAD [15]: 10 nM (inactive) | luciferase signal [16]: 48 AU (inactive) | log fold change Tl+ flux [17]: 0.212 (active) | log fold change Tl+ flux [18]: 0.243 (active) | log fold change Tl+ flux [19]: 0.122 (active)

c1ccc2c(c1)CCCC2C1=NCCN1 (centres undefined)
inhibition [1]: -4.09% (inactive) | inhibition [2]: -0.48% (inactive) | fluorescence ratio [3]: 0.93 (inactive) | nuclear beta-catenin stimulation ([4]; at 10 µM): 4.7% (inactive) | nuclear beta-catenin stimulation ([4]; stimulation, at 2 µM): -0.1% | insulin secretion stimulation [5]: -0.4% (inactive) | viability decrease [6]: -30.2% (inactive) | tube area decrease [7]: -9.5% (inactive) | GLP1 secretion stimulation [8]: 0.9% (inactive) | inhibition of viability [9]: 0.6% (inactive) | viability decrease (inhibition) [10]: 11.2% (inactive) | viability decrease (inhibition) [11]: -6.9% (inactive) | inhibition [12]: 19.3% (inactive) | red/green cell ratio (normalised) [13]: 1.32 (inactive) | normalised cell number [13, 21]: 1.03 | normalised cell number [13, 22]: 1.36 | z-score [14, 23]: -0.281 (inactive) and -0.833 (inactive) | z-score [14, 24]: -0.176 and -0.558 | remaining NAD [15]: 10 nM (inactive) | luciferase signal [16]: 44 AU (inactive) | log fold change Tl+ flux [17]: -0.0277 (inactive) | log fold change Tl+ flux [18]: -0.0151 (inactive) | log fold change Tl+ flux [19]: 0.0123 (inactive)
